# Experimental data as given in PubChem BioAssay (EPA / NIEHS).
# Results filed as inconclusive are left out. Where a structure was tested more than once in an assay, its records may differ in their call. Calls of active or inactive are those of the source. The calls were made as follows: active = hit-call score of the fitted dose curve at least 0.9, where 1 is the maximum; inconclusive = response in the unintended direction; inactive = score below 0.9.
# How the values were obtained:
# [1] = biological target: human Orphanin, Opioid Related Nociceptin Receptor 1 (ORL1), OPRL1 (gene 4987) (UniProt P41146); test: NVS_GPCR_hORL1: NovaScreen (NVS) G Protein-Coupled Receptor Assay for human Orphanin, Opioid Related Nociceptin Receptor 1 (ORL1) (AID 2283283)
# Outline: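 Cell-free binding using HEK293-derived receptor protein: radioligand displacement measured by filter scintillation 1 hour after dosing. Primary testing at 25 uM in duplicate, followed by singleton concentration series up to 50 uM; DMSO served as negative control.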
# [2] = biological target: rat Corticotropin Releasing Factor Receptor (CRF), Crhr1 (gene 58959) (UniProt P35353); test: NVS_GPCR_rCRF: NovaScreen (NVS) G Protein-Coupled Receptor Assay for rat Corticotropin Releasing Factor Receptor (CRF) (AID 2283300)
# Outline: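 Single-concentration (25 uM, duplicate) radioligand binding on rat cortical membrane preparations, counted by scintillation after 2 h. Activity scored as signal loss relative to DMSO negative control.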
# [3] = biological target: mouse Cholecystokinin, CCK1 Receptor (CCKA), Cckar (gene 12425) (UniProt O08786); test: NVS_GPCR_mCCKAPeripheral: NovaScreen (NVS) G Protein-Coupled Receptor Assay for mouse Cholecystokinin, CCK1 Receptor (CCKA) (AID 2283285)
# Outline: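 Chemicals were first screened in duplicate at 25 uM, with those meeting threshold (e.g., 30% inhibition) retested in singleton concentration series to 50 uM maximum. Binding of radioligand to mouse pancreatic membranes was read after 2 h by filtration and scintillation counting.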
# [4] = biological target: human Neonicotinoid receptor (NNR), CHRNA2 (gene 1135) (UniProt Q15822); test: NVS_LGIC_hNNR_NBungSens: NovaScreen (NVS) Ligand-Gated Ion Channel Assay for human Neonicotinoid receptor (NNR) (AID 2283313)
# Outline: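 Compounds first screened in duplicate at 25 uM, then actives re-tested in single-replicate dose series up to 50 uM. Binding measured as displacement of specific radioligand from neuroblastoma membrane receptors after 2 h, scintillation read on filters.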
# [5] = system: 5-hydroxytryptamine receptor 2C (pig); test: NVS_GPCR_p5HT2C: NovaScreen (NVS) G Protein-Coupled Receptor Assay for pig Serotonin, 5-Hydroxytryptamine Receptor 2C (5HT2C) (AID 2283288)
# Outline: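 Radioligand displacement on membranes from pig choroid plexus, detected by filter scintillation counting after 1 h. Tested first at a single 25 uM in duplicate, then in concentration-response for actives; DMSO served as baseline.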
# [6] = biological target: mouse Cholecystokinin, CCK2 Receptor (CCKB), Cckbr (gene 12426) (UniProt P56481); test: NVS_GPCR_mCKKBCentral: NovaScreen (NVS) G Protein-Coupled Receptor Assay for mouse Cholecystokinin, CCK2 Receptor (CCKB) (AID 2283293)
# Outline: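 Mouse forebrain membrane preparation incubated 2 h with chemical and radioligand; bound radioactivity counted after filtration. Single-concentration duplicate screen at 25 uM, then concentration series to 50 uM max for hits, DMSO as baseline.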
# [7] = system: rat Adrenergic, Alpha 1B Receptor (Adra1B), gene 24173; test: NVS_GPCR_rAdra1B: NovaScreen (NVS) G Protein-Coupled Receptor Assay for rat Adrenergic, Alpha 1B Receptor (Adra1B) (AID 2283297)
# Outline: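 Filter-binding radioligand competition on membranes from rat liver, read after 1 h by scintillation counting. Single-concentration duplicate screen at 25 uM, followed by concentration-response on actives, normalised to DMSO.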
# [8] = biological target: rat Neonicotinoid receptor (NNR), Chrna7 (gene 25302) (UniProt Q05941); test: NVS_LGIC_rNNR_BungSens: NovaScreen (NVS) Ligand-Gated Ion Channel Assay for rat Neonicotinoid receptor (NNR) (AID 2283315)
# Outline: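 Rat cortical membrane preparation incubated 2.5 h with tritiated or iodinated radioligand and test chemical. Bound radioactivity was filtered and counted by scintillation, and displacement was analysed against DMSO.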
# Sequence of rat Neonicotinoid receptor (NNR), Chrna7 (gene 25302) (Q05941 whole entry, looked up): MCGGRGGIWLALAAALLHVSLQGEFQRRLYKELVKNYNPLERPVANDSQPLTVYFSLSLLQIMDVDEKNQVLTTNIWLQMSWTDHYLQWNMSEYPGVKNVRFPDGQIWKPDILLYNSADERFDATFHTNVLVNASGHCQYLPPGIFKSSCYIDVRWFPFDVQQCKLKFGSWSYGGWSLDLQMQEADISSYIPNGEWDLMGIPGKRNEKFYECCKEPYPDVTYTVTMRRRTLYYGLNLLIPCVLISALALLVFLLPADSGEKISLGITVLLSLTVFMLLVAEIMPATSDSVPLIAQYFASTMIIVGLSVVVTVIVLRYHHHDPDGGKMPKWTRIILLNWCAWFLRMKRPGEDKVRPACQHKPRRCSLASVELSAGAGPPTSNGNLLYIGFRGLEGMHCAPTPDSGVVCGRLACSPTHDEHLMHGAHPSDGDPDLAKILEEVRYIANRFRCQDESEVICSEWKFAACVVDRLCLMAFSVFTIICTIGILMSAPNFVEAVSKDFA
# Sequence of human Orphanin, Opioid Related Nociceptin Receptor 1 (ORL1), OPRL1 (gene 4987) (P41146 whole entry, looked up): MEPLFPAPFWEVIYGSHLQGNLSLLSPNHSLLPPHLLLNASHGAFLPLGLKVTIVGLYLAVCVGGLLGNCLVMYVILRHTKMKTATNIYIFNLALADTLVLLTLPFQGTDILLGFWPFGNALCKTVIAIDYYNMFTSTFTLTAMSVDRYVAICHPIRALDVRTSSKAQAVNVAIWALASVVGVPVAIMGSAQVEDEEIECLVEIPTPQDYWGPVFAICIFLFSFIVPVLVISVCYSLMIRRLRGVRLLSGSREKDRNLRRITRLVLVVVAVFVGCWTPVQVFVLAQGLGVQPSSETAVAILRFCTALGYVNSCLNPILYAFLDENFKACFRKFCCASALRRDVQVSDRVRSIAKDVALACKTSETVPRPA
# Sequence of rat Corticotropin Releasing Factor Receptor (CRF), Crhr1 (gene 58959) (P35353 whole entry, looked up): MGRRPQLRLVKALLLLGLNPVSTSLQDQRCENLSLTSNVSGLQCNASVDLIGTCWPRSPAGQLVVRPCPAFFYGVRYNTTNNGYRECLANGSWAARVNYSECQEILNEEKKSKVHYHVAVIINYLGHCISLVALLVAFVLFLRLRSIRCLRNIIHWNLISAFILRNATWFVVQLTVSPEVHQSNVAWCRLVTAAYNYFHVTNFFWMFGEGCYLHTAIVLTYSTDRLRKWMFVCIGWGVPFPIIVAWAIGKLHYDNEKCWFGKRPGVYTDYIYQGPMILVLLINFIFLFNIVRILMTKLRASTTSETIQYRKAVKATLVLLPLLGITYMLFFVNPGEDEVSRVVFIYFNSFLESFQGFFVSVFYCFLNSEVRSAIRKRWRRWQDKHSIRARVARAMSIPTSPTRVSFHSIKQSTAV
# Sequence of mouse Cholecystokinin, CCK2 Receptor (CCKB), Cckbr (gene 12426) (P56481 whole entry, looked up): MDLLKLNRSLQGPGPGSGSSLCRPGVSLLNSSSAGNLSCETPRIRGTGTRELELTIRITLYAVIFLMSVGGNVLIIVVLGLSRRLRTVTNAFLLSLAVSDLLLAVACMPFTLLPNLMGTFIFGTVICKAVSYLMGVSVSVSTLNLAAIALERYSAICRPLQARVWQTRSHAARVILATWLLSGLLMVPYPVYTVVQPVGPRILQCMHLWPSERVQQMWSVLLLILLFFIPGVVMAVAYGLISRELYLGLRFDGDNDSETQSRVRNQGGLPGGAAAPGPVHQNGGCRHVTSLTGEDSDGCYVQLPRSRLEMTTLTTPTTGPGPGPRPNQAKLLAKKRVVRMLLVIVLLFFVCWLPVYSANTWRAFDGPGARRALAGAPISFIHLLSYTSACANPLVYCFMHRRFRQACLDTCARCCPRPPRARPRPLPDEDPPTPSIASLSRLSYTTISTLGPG
# Sequence of mouse Cholecystokinin, CCK1 Receptor (CCKA), Cckar (gene 12425) (O08786 whole entry, looked up): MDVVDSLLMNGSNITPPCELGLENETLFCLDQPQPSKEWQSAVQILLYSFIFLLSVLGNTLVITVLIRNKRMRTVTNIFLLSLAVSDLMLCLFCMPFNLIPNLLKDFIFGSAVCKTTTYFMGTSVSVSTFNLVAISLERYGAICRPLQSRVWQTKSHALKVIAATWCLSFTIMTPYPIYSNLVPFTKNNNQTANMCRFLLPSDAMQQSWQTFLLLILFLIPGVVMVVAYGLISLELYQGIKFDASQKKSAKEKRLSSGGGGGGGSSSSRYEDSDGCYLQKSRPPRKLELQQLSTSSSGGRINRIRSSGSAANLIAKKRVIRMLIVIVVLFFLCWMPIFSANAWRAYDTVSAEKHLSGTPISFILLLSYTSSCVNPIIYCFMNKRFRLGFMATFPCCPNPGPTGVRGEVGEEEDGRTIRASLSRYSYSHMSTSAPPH
# Sequence of human Neonicotinoid receptor (NNR), CHRNA2 (gene 1135) (Q15822 whole entry, looked up): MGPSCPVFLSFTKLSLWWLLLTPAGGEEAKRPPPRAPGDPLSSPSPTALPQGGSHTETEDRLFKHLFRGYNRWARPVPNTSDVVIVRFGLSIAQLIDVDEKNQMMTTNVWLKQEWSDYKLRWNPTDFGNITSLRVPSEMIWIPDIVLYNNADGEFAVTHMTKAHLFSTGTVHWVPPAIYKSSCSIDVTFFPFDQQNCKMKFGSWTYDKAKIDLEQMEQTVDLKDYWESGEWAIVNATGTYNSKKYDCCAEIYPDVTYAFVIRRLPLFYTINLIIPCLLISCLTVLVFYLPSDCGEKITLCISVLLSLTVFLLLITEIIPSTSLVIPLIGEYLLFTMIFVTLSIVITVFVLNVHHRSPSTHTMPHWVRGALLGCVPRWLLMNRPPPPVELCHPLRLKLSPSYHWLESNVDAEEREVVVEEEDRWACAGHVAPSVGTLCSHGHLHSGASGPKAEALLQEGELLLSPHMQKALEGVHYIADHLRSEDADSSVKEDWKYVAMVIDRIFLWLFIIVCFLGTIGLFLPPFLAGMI
compound,measurement,setting,value
CN(C)C(=S)S,AC50,[1],25 µM (active)
same,outcome,[2],inactive
N#CCCC(Br)(C#N)CBr (configuration not stated),AC50,[1],4.83 µM (active)
O=C(N[C@H]1CN2CCC1CC2)c1ccc2c(c1)OCCO2,outcome,[3],inactive
same,AC50,[4],12.1 µM (active)
COC(=O)Nc1cccc(OC(=O)Nc2cccc(C)c2)c1,AC50,[5],25 µM (active)
Oc1cc(Cl)c(Cl)cc1Cl,AC50,[5],10.2 µM (active)
Oc1c(Cl)cc(Cl)cc1Cl,outcome,[6],inactive
CCCCCCCCCCCCc1cccc(S(=O)(=O)O)c1,AC50,[7],22.5 µM (active)
C[N+](C)(C)Cc1ccccc1,AC50,[8],25 µM (active)
same,outcome,[8],inactive
O=C1C[C@@H]2OCC=C3CN4CC[C@]56c7ccccc7N1[C@H]5[C@H]2[C@H]3C[C@H]46,outcome,[8],inactive
